Measurements reported in PubChem BioAssay AID1159580 (chemical genetic matrix, 2015).
Where “and” joins values, the source holds several entries; their conditions need not be identical. Equal entries are not always repeated. Hit rate of the full screen: of about 5,500 compounds, about 2,000 (36%) were called active. Inconclusive results (about 18%) are left out. Rule as the data show it: active = normalized growth mostly below about 0.91 (no sharp cut-off); inconclusive = no clear call, values can overlap the other calls; inactive = mostly above about 0.92. Some of the results follow.

Test: chemical genetic growth profiling, strain panel (AID 1159580);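 also: tested at 20 µM; growth read once vehicle control cultures reached saturation at 30 °C; 1 = growth at the plate median or of vehicle wells; lower values mean less growth of the strain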
Conditions: S. cerevisiae deletion strains, growth OD

Measured: normalized growth

O=C(Oc1cc(O)cc2c1C[C@@H](OC(=O)c1cc(O)c(O)c(O)c1)[C@@H](c1cc(O)c(O)c(O)c1)O2)c1cc(O)c(O)c(O)c1
0.115 (active) and 0.99 (inactive): locus YJL095W, strain BCK1, stronger effect = lower value
active: locus YBR229C, strain ROT2, stronger effect = lower value 0.482 | locus YCL029C, strain bik1, stronger effect = lower value 0.668 | locus YDL035C, strain GPR1, stronger effect = lower value 0.133 | locus YDL074C, strain BRE1, stronger effect = lower value 0.334 | locus YDL101C, strain DUN1, stronger effect = lower value 0.147 | locus YDL185W, strain tfp1, stronger effect = lower value 0.872 | locus YDL192W, strain arf1, stronger effect = lower value 0.638 | locus YDR101C, strain arx1, stronger effect = lower value 0.806 | locus YDR162C, strain NBP2, stronger effect = lower value 0.0879 | locus YDR318W, strain mcm21, stronger effect = lower value 0.736 | locus YDR388W, stronger effect = lower value 0.759 | locus YDR502C, strain sam2, stronger effect = lower value 0.52 | locus YEL061C, strain CIN8, stronger effect = lower value 0.438 | locus YER155C, strain BEM2, stronger effect = lower value 0.775 | locus YER167W, strain BCK2, stronger effect = lower value 0.492 | locus YGL086W, strain mad1, stronger effect = lower value 0.431 | locus YGL248W, strain PDE1, stronger effect = lower value 0.24 | locus YGR078C, strain PAC10, stronger effect = lower value 0.621 | locus YGR135W, strain pre9, stronger effect = lower value 0.62 | locus YGR252W, strain gcn5, stronger effect = lower value 0.658 | locus YHR079C, strain IRE1 (second series), stronger effect = lower value 0.79 | locus YHR129C, strain ARP1, stronger effect = lower value 0.337 | locus YHR200W, strain rpn10, stronger effect = lower value 0.661 | locus YIL066C, strain RNR3, stronger effect = lower value 0.096 | locus YIL073C, strain SPO22, stronger effect = lower value 0.241 | locus YIR030C, strain dcg1, stronger effect = lower value 0.889 | locus YJL134W, strain LCB3, stronger effect = lower value 0.551 | locus YJL187C, strain SWE1 (second series), stronger effect = lower value 0.104
inactive: locus YAL021C, strain ccr4, stronger effect = lower value 1.01 | locus YAL026C, strain drs2, stronger effect = lower value 0.988 | locus YAL030W, strain snc1, stronger effect = lower value 1.01 | locus YBL061C, strain skt5, stronger effect = lower value 1.01 | locus YBR009C, strain hhf1, stronger effect = lower value 1.01 | locus YBR021W, strain FUR4, stronger effect = lower value 1.05 | locus YBR023C, strain chs3, stronger effect = lower value 1.02 | locus YBR171W, strain sec66, stronger effect = lower value 0.994 | locus YBR231C, strain swc5, stronger effect = lower value 1.02 | locus YBR279W, strain paf1, stronger effect = lower value 1.01 | locus YCL011C, strain gbp2, stronger effect = lower value 0.979 | locus YCL016C, strain dcc1, stronger effect = lower value 1.01 | locus YCL061C, strain MRC1, stronger effect = lower value 0.983 | locus YCL069W, strain vba3, stronger effect = lower value 0.992 | locus YCR088W, strain abp1, stronger effect = lower value 0.992 | locus YDL005C, strain med2, stronger effect = lower value 1.01 | locus YDL040C, strain nat1, stronger effect = lower value 0.998 | locus YDR001C, strain nth1, stronger effect = lower value 0.986 | locus YDR069C, strain doa4, stronger effect = lower value 1 | locus YDR137W, strain rgp1, stronger effect = lower value 0.99 | locus YDR159W, strain sac3, stronger effect = lower value 1.04 | locus YDR195W, strain ref2 1 | locus YDR297W, strain sur2, stronger effect = lower value 1.02 | locus YDR334W, strain swr1, stronger effect = lower value 0.996 | locus YDR335W, strain msn5, stronger effect = lower value 1.01 | locus YDR392W, strain spt3, stronger effect = lower value 1.02 | locus YEL003W, strain gim4, stronger effect = lower value 0.983 | locus YEL037C, strain rad23, stronger effect = lower value 0.982 | locus YEL061C, strain CIN8 (second series), stronger effect = lower value 1 | locus YER015W, strain faa2, stronger effect = lower value 0.989 | locus YER016W, strain bim1, stronger effect = lower value 1.02 | locus YER110C, stronger effect = lower value 0.956 | locus YER111C, strain swi4, stronger effect = lower value 0.974 | locus YER155C, strain BEM2 (second series), stronger effect = lower value 0.975 | locus YFR010W, strain ubp6, stronger effect = lower value 0.997 | locus YGL078C, strain dbp3, stronger effect = lower value 0.99 | locus YGL167C, strain pmr1, stronger effect = lower value 1.01 | locus YGL173C, strain kem1, stronger effect = lower value 1.02 | locus YGL227W, strain vid30, stronger effect = lower value 0.994 | locus YGL240W, strain doc1, stronger effect = lower value 1.05 | locus YGL253W, strain hxk2, stronger effect = lower value 1.03 | locus YHR013C, strain ard1, stronger effect = lower value 1.02 | locus YHR027C, strain rpn1, stronger effect = lower value 1.02 | locus YHR030C, strain SLT2, stronger effect = lower value 1.01 | locus YHR079C, strain IRE1, stronger effect = lower value 1 | locus YHR094C, strain hxt1, stronger effect = lower value 0.932 | locus YHR142W, strain chs7, stronger effect = lower value 1.01 | locus YIL125W, strain kgd1, stronger effect = lower value 0.958 | locus YJL092W, strain hpr5, stronger effect = lower value 0.989 | locus YJL095W, strain BCK1 (second series), stronger effect = lower value 1.02 | locus YJL115W, strain asf1, stronger effect = lower value 1 | locus YJL129C, strain trk1, stronger effect = lower value 1.03 | locus YJL154C, strain vps35, stronger effect = lower value 0.988 | locus YJL164C, strain tpk1, stronger effect = lower value 1.01 | locus YJL166W, strain qcr8, stronger effect = lower value 1.04 | locus YJL168C, strain set2, stronger effect = lower value 0.937
